These results are taken from the supplement of paper PMC6555819.

The subject of this experiment is LXRa:RXRa (NR concentration 270 nM, RXRa partner concentration 90 nM). Briefly: PBM binding z-score (relative to random genomic background probes); higher = stronger binding; sequences stand for … in GC…GCGATTGACAGCGTAGAATGAAGG
In short, it runs like this: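 Antibodies against each partner of ligand-free nuclear receptor dimers (one per run) detected binding on custom Agilent 4×180K protein-binding microarrays after 1 h incubation. The double-stranded probes had 34-nt variable regions carrying direct-repeat seeds, single-nucleotide variants, half-site ablations and random human genomic background sequences. Binding z-scores, from regression-normalized fluorescence, use the random background probes as reference.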
Sequence CCCCGGAGGACAGAAGGTCAGAGCTGTCCGCTTT returned a PBM binding z-score of 1.41.
The value for CCTACGGGGCCAAAGGTCATTGATTCCAATGCTC was 5.59.
Sequence TAGCCTAGCTCATTCAGGGGCCAGTATAGAAAGC had a PBM binding z-score of -1.
Then TAGCCTAGGTCATTGGGCTAGTATAGTACGCATC, with 3.19.
In turn, ATATGTAGGTTAGGGTCATTCCGAAAGTAGGGAA had a PBM binding z-score of 3.68.
The value for GACACAGGGTCAGCTAGAGGCCAGAGTATGGAAA was 2.62.
The value for CGAACTAGGCCACCAGGACAGTGAAGAGGTTGGA was -0.638; that for CCGTACGGGTCAAGGTTATAGCACGGGTGGTACG was 3.78.
With CCTACAGGGCCAAAGGTCATTGATTCCAATGCTC, the PBM binding z-score was determined as 5.24.
As for CCTACTGGGCCATCAGGTGATTGATATCAACGTT, the PBM binding z-score was -0.704.
The value for ATCGAATGGTCGAAGGTGAGTATACCCACCCGAA was -0.228.
For the sequence CCTAGTTGGTCAGGAGGTCACAAACCGGATATGA, the PBM binding z-score is 2.85.
As for ATACGTAGGTTACATCCGGGTCATTCAGGCTATG, the PBM binding z-score turned out to be 4.39.
CCTTACGGGTCACTGACAGGTCATAGCATTTGGA registered a PBM binding z-score of 5.72.
Take CCTAGTTGGTCAGGAGGCCACACACCGGATATGA: the PBM binding z-score came to 0.364.
On to CGAACTAGGTCACCTGGACAGTGAAGAGGTTGGA, for which the PBM binding z-score was found to be 2.38.
Then CGAACTAGGTCACCATGACAGTGAAGAGGTTGGA, with 1.88.
CCTACTGGGCCAAAAATGTCATTGATGCCGATAA showed a PBM binding z-score of -0.771.
Then CGCACTAGGTCACCAGGACAGTGAAGAGGTTGGA, with 2.51; and CGAACTATGTCACCAGGACAGTGAAGAGGTTGGA, with 0.0175.
The value for ATACCAAGGTTATCGTGAGGTCGTTGATACTAAC was 4.42; that for CCTACTGGGCGACGAAAGGTCATTGATTCAGTGA was 3.92.
